Measured values from the supplement of paper PMC7669877.
± gives the uncertainty stated by the source.

System: Candidatus Liberibacter solanacearum in potato hairy roots
Assay: relative CLso titer (% of untreated control); higher = less inhibition of bacterial titer
Conditions: 10 µM; 72 h
Experimental: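 Primary screen of ~220 Spectrum collection (MicroSource) compounds at 10 µM (0.1% DMSO) on Candidatus Liberibacter solanacearum-infected potato hairy roots in multi-well plates (Gamborg B-5 medium, vacuum infiltrated, 21 °C, dark, 72 h). CLso titer was measured by qPCR of 16S rDNA normalised to potato RPL2 (2^-ddCq), pairwise-standardised against untreated controls, averaged over two biological replicates and expressed as % of untreated.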

SMILES	relative CLso titer [%]
O=C(O)CCC(=O)OC[C@@H](NC(=O)C(Cl)Cl)[C@H](O)c1ccc([N+](=O)[O-])cc1	49.1 ± 3.2
C[C@H]1O[C@@H](O[C@H]2[C@@H](O)C[C@H](O[C@H]3[C@@H](O)C[C@H](O[C@H]4CC[C@@]5(C)[C@H](CC[C@@H]6[C@@H]5CC[C@]5(C)[C@@H](C7=CC(=O)OC7)CC[C@]65O)C4)O[C@@H]3C)O[C@@H]2C)C[C@H](O)[C@@H]1O	231 ± 140
OC[C@@H](O)[C@@H](O)[C@H](O)[C@H](O)CO	70.5 ± 11
CCN(CCCc1ccccc1)CCCc1ccccc1	66.9 ± 21
CCN(CC)CCOc1ccc(C(=C(Cl)c2ccccc2)c2ccccc2)cc1	42.7 ± 2.2
Clc1ccc(CSC(Cn2ccnc2)c2ccc(Cl)cc2Cl)cc1 (centres undefined)	111 ± 31
CC(C)CCCC(C)N (centres undefined)	93.3 ± 14
OCCN(CCO)c1nc(N2CCCCC2)c2nc(N(CCO)CCO)nc(N3CCCCC3)c2n1	107 ± 26
C#C[C@]1(OC(C)=O)CC[C@H]2[C@@H]3CCC4=CC(=NO)CC[C@@H]4[C@H]3CC[C@@]21CC (mixture of isomers)	64.9 ± 10
C[C@H]1O[C@@H](O[C@H]2[C@@H](O)C[C@H](O[C@H]3[C@@H](O)C[C@H](O[C@H]4CC[C@@]5(C)[C@H](CC[C@@H]6[C@@H]5C[C@@H](O)[C@]5(C)[C@@H](C7=CC(=O)OC7)CC[C@]65O)C4)O[C@@H]3C)O[C@@H]2C)C[C@H](O)[C@@H]1O	86.7 ± 7.9
CC(=O)OCC(=O)[C@@]1(O)[C@H](C)C[C@H]2[C@@H]3CCC4=CC(=O)C=C[C@]4(C)[C@@]3(F)[C@@H](O)C[C@@]21C	101 ± 39
Nc1ccc(C(=O)O)c(O)c1	73 ± 16
COc1cc(NS(=O)(=O)c2ccc(N)cc2)nc(OC)n1	96 ± 21
CCC1(C)CC(=O)NC1=O (centres undefined)	119.65 ± 0.011
O=C(O)Cc1ccccc1Nc1c(Cl)cccc1Cl	151 ± 55
CC1=C(C(=O)O)N2C(=O)[C@@H](NC(=O)[C@H](N)c3ccccc3)[C@H]2SC1	87.1 ± 16
C[C@@](Cc1ccc(O)c(O)c1)(NN)C(=O)O	138.8 ± 1.3

SMILES	relative CLso titer [%]
CCN(CC)CCNC(=O)COc1ccc(OC)cc1	93.2 ± 2.3
CC(=O)OCC[N+](C)(C)C	96.2 ± 31
NC12CC3CC(CC(C3)C1)C2	42.5 ± 3.2
COc1cc(NS(=O)(=O)c2ccc(N)cc2)ncn1	60.3 ± 11
CCOC(=O)CCC(=O)O[C@H]1[C@H](O[C@@H]2[C@@H](C)[C@H](O[C@H]3C[C@@](C)(OC)[C@@H](O)[C@H](C)O3)[C@@H](C)C(=O)O[C@H](CC)[C@@](C)(O)[C@H](O)[C@@H](C)C(=O)[C@H](C)C[C@@]2(C)O)O[C@H](C)C[C@@H]1N(C)C	169 ± 3.5
Clc1cccc(Cl)c1NC1=NCCN1	55.5 ± 4.1
CN(C)CCOC(C)(c1ccccc1)c1ccccn1 (centres undefined)	109 ± 7.3
C[C@@H]1C[C@H]2[C@@H]3CCC4=CC(=O)C=C[C@]4(C)[C@@]3(F)[C@@H](O)C[C@]2(C)[C@@]1(O)C(=O)CO	196 ± 16
Cn1nnnc1SCC1=C(C(=O)O)N2C(=O)[C@@H](NC(=O)[C@H](OC=O)c3ccccc3)[C@H]2SC1	86.7 ± 26
CC(=O)N(O)CCCCCNC(=O)CCC(=O)N(O)CCCCCNC(=O)CCC(=O)N(O)CCCCCN	210 ± 59
CN1CCN(CC(=O)N2c3ccccc3C(=O)Nc3cccnc32)CC1	56.9 ± 5.4
C[C@@H](O[C@H]1OCCN(Cc2n[nH]c(=O)[nH]2)[C@H]1c1ccc(F)cc1)c1cc(C(F)(F)F)cc(C(F)(F)F)c1	117 ± 51
CC1=C(/C=C/C(C)=C/C=C/C(C)=C/C(=O)O)C(C)(C)CCC1	132 ± 9.7
CS(=O)(=O)OCCCCOS(C)(=O)=O	66.9 ± 7.5
CN(C)CCCN1c2ccccc2Sc2ccc(Cl)cc21	46.9 ± 8.8
CN(C)[C@@H]1C(O)=C(C(N)=O)C(=O)[C@@]2(O)C(O)=C3C(=O)c4c(O)ccc(Cl)c4[C@@H](O)[C@H]3C[C@@H]12	173 ± 42
CC(=O)N[C@@H](CS)C(=O)O	55.7 ± 25
